The values that follow come from PubChem BioAssay AID1672 (Johns Hopkins Ion Channel Center, 2009).

Molecules are shown by their SMILES. Out of some 310,000 compounds screened, about 2,600 (0.84%) were called active. The sample holds actives, similar compounds and a random draw of the others, so the mix is not that of the screen. Unmarked numbers belong to inactive results.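 How the source made its calls: active means fluorescence ratio B-score at or below minus 3 SD of library scores, with starting-brightness B-score within 2 SD (cut at about -4.2 in these data); inactive means the rest.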

For this experiment, the target named is Inward rectifier potassium channel 2 (Mus musculus) (UniProt P35561). Briefly: inhibitors of mouse Kir2.1 inward-rectifier potassium channel (AID 1672).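 Further: channel flux triggered by added potassium and thallium sulfate stimulus; B-score of peak minus minimum fluorescence over baseline after thallium stimulus; more negative B-score means stronger Kir2.1 block with less thallium influx.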 The note with it: HEK293-Kir2.1, FluxOR thallium flux fluorescence; at 10 µM; active compounds read low.
Chain of Inward rectifier potassium channel 2 (Mus musculus) (P35561 whole entry, looked up): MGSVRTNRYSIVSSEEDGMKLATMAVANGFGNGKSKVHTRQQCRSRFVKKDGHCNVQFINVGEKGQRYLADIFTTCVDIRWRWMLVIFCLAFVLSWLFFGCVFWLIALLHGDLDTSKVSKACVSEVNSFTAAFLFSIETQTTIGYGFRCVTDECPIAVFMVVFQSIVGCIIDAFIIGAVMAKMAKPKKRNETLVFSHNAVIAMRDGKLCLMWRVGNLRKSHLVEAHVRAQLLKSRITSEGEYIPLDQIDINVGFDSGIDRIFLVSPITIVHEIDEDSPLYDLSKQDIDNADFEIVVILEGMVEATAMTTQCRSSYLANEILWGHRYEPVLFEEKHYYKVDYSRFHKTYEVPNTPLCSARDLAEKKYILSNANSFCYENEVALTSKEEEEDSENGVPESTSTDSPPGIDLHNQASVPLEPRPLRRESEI
In the case of `COc1ccc(Nc2cc(Cl)ccc2C(=O)O)cn1`, the B-score is 2.53.
For `O=C(/C=C/c1ccc(Cl)c([N+](=O)[O-])c1)c1cccnc1` the value was -0.86.
For `Nc1ccccc1SC(C[N+](=O)[O-])c1ccccc1` (centres undefined), the B-score was -7.5 (active).
Regarding `Cc1nc(-c2ccccc2)sc1C1(C)CC(c2cccnc2)=NO1` (centres undefined), the B-score is -0.61.
With `Cc1cccc(CN2CCC(CNC(=O)Nc3ccc(F)c(Cl)c3)CC2)c1` the figure was -4.23 (active); with `Cc1ccc2[nH]cc(CCNC(=O)C3CCCCC3)c2c1`, 0.62.
For `CCOCCCNCc1cc(Br)ccc1OCC`, the B-score is -0.16.
For `CC(C)(c1ccccc1)c1ccc(OCCN)cc1` the value was -6.43 (active); for `CCc1noc(C)c1C(=O)Oc1ccc(N(C)S(=O)(=O)c2ccc(C)c(C)c2)cc1`, -0.66.
As for `FC(F)(F)c1ccc2c3n(nc2c1)CCN=C3c1ccc(Cl)cc1`, the B-score is 0.62.
`O=C(COc1ccccc1Cl)Nc1ccccc1C(=O)NC1CC1`: the B-score was -1.39.
For the molecule `C[C@@H](NC(=O)OC(C)(C)C)c1nnc(S(=O)(=O)Cc2ccccc2)o1`, the B-score was -6.48 (active).
For `CCN(CC)CCC(c1ccc2c(c1)OCO2)c1c(OC)cc(OC)c2c(-c3ccccc3)cc(=O)oc12` (centres undefined), the B-score was -6.31 (active).
For `CC1COc2ccccc2N1C(=O)c1cccnc1Cl` (centres undefined) the value was -0.04; for `COCCNCCOCCOc1cccc(OC)c1`, -0.8; for `COc1ccc(C(CNC(=O)c2cccc(S(=O)(=O)Nc3ccccc3Cl)c2)N2CCOCC2)cc1` (centres undefined), 0.72.
For `CC(=O)Nc1ccc(C(=O)Nc2cccc(S(=O)(=O)NC3=NCCC3)c2)cc1` the value was -0.82; for `N=C(N)SCc1cccc2ccccc12`, -3.09; for `CC1CN(C(=O)CCC(=O)NCc2cccnc2)c2ccccc2O1` (centres undefined), -0.67.
Regarding `CSc1nc2ccccc2c(=O)n1Cc1ccc(F)cc1`, the B-score is -0.15.
As to `Cc1cc(NC(=O)C(C)SCC(=O)Nc2ccccc2N2CCCCC2)no1` (centres undefined), the B-score was -4.17.
In the case of `CCN(CC(=O)Nc1ccc(NC(C)=O)cc1)C(=O)C1CC(=O)N(Cc2ccc(C)cc2)C1` (centres undefined), the B-score was 1.85.
With `COc1ccc(S(=O)(=O)NCc2cccnc2)cc1NC(=O)c1ccc(C)cc1`, the B-score is -1.69.
Turning to `Cc1onc(-c2ccccc2Cl)c1C(=O)OCc1nnc(-c2ccccc2)o1`, the B-score is 0.59.
Regarding `CC(C)Oc1ccc(S(=O)(=O)N2CCOCC2)cc1NC(=O)C1CSC2(C)CCC(=O)N12` (centres undefined), the B-score is -0.2.
In the case of `Cc1c(C)n2c(SCC(=O)NC3CCCC3)nnc2[nH]c1=O`, the B-score was 0.79.
As to `COc1cccc(CNCc2ccc3c(c2)OCO3)c1`, the B-score was 0.44.
With `CCCCN(C(=O)c1ccc(C)o1)c1c(N)n(CCCC)c(=O)[nH]c1=O`, the B-score is 1.81.
In the case of `COc1cc(/C=N/Nc2ccc(C)cc2)cc(Br)c1O`, the B-score is -0.11.
On to `N=c1c2c(-c3ccccc3)c(-c3ccccc3)n(Cc3ccccc3)c2ncn1CCCO`, for which the B-score was -6.86 (active).
In the case of `COc1ccc2c(c1)C(=O)Nc1cc(Cl)ccc1N2`, the B-score was 0.62.
Consider `COc1ccc(-c2cc(C(=O)N/N=C/c3cccnc3)c3ccccc3n2)c(OC)c1`, for which the B-score was 0.47.
Regarding `O=C(Nc1ccc(S(=O)(=O)N2CCCCC2)cc1)C1CCN(C(=O)c2ccc(F)cc2)CC1`, the B-score is -0.97.
Take `COc1cccc(CC2(CO)CCCN(Cc3ccc(OC(F)F)cc3)C2)c1` (centres undefined): the B-score is -1.05.
For the molecule `NC(N)=Nc1nc(-c2ccccc2)c2cc(Cl)ccc2n1`, the B-score was -10 (active).
Regarding `CCCC(O)(c1ccc(OC)cc1)C(CN(C)C)c1ccccc1` (centres undefined), the B-score was -2.85.
Turning to `CCOc1ccc(S(=O)(=O)Nc2cccc(C(=O)NCC3(N4CCCCC4)CCCCC3)c2)cc1`, the B-score was -0.12.
For `C=CCOc1cccc(C2C(C(=O)c3ccc(C)o3)=C(O)C(=O)N2c2nnc(C)s2)c1` (centres undefined) the value was -2.11.
With `COc1ccc(S(=O)(=O)N2CCCCC2)cc1NC(=O)c1cc([N+](=O)[O-])ccc1N1CCOCC1` the figure was -0.55; with `[O-][n+]1ccc(OCc2ccccc2)cc1`, 0.47; with `COc1cc(/C=N/O)cc(Br)c1OS(=O)(=O)c1ccc(C)cc1`, -10.4 (active).
As to `C=CCNC(=S)N/N=C/c1ccc(OCc2ccccc2)cc1`, the B-score was -1.45.
Take `COc1ccc(Cn2nnc3c(=O)[nH]c(C4CCN(C(=O)c5ccccc5Cl)CC4)nc32)cc1`: the B-score is 1.59.
In the case of `CCCCn1c(N)c(N(Cc2ccccc2OC)C(=O)COc2cc(C)ccc2Cl)c(=O)[nH]c1=O`, the B-score was 0.8.
On to `CC(C)Nc1nnc(SC(C)C(=O)N(C)C2CCCCC2)s1` (centres undefined), for which the B-score was 1.34.
As for `CCn1c2ccccc2c2cc(NC(=O)COC(=O)c3ccccc3Br)ccc21`, the B-score was 1.33.
Regarding `CCCCCC(=O)N1CCN(S(=O)(=O)c2ccc3c(c2)OCCCO3)CC1`, the B-score was -1.7.
As to `S=C(Nc1ccc(Br)cc1Cl)NC1CCN(Cc2ccccc2)CC1`, the B-score is -0.65.
As for `Cc1ccc(S(=O)(=O)NC(C)C(=O)NCc2ccc(Cl)cc2)cc1` (centres undefined), the B-score was 1.6.
As for `COc1ccccc1CCNS(=O)(=O)c1cc2c3c(c1)C(C)C(=O)N3CCC2` (centres undefined), the B-score was -5.71 (active).
In the case of `CCOc1ccc(CCNC(=O)COC(=O)c2ccc(F)c(S(=O)(=O)N3CCOCC3)c2)cc1OCC`, the B-score was 0.3.
On to `CSc1ccc(Cl)c(C(=O)OCC(=O)N2CC(C)OC(C)C2)c1` (centres undefined), for which the B-score is -0.84.
For `CCN(CC(=O)Nc1cc(Cl)ccc1C)C(=O)CN1C(=O)NC2(CCCC2)C1=O` the value was -1.31; for `CC(C)Sc1nnc([C@H](Cc2ccccc2)NC(=O)OC(C)(C)C)o1`, -0.51; for `Cc1ccc(C)c(OCCC(=O)OCC(=O)NC(=O)NCc2ccccc2)c1`, -1.35.
`COc1ccc(CCN=C2SCC(=O)N2C)cc1OC`: the B-score was 0.11.
`C/C=C(/C)C(=O)OC1Cc2c(ccc3ccc(=O)oc23)OC1(C)C` (centres undefined): the B-score was -6.49 (active).
As to `c1ccc(CSc2nnc(-c3ccco3)c(-c3ccco3)n2)cc1`, the B-score is 0.54.
For the molecule `O=C(CCCN1CCc2[nH]c3ccc(F)cc3c2C1)c1ccc(F)cc1`, the B-score is -7.87 (active).
Turning to `OC(COc1ccc(F)cc1Cl)CN1CCc2ccccc2C1` (centres undefined), the B-score was -5.33 (active).
Turning to `CN(C(=O)c1cc2c(=O)n3ccccc3nc2s1)C1CCCCC1`, the B-score was -0.51.
Turning to `CCn1c2ccccc2c2cc(NC(=O)C/C(C)=N/NC(=O)c3ccccc3N)ccc21`, the B-score is 1.9.
As for `OCCNCc1cccc(OCc2ccccc2Cl)c1`, the B-score is -5.85 (active).
With `CCCCOC(=O)Cn1c(=N)n(CCN(CC)CC)c2ccccc21` the figure was 1.01; with `C[C@H](NC(=O)OC(C)(C)C)c1nnc(SCC(N)=O)o1`, -0.34; with `CCOC(=O)c1c(C)[nH]c(C)c1S(=O)(=O)NCCCc1ccco1`, -4.22 (active).
`O=C1CSc2ccc(S(=O)(=O)NCc3ccccc3)cc2N1`: the B-score is -1.97.
For `Cc1ccc2nc(C)c3c(c2c1)N(c1ccccc1)CC3` the value was -13.2 (active).
`O=C(NCCc1c[nH]c2ccccc12)C1CCN(Cc2ccc(Br)cc2)CC1`: the B-score was -5.88 (active).
Take `O=C(COc1coc(CN2CCN(c3ccccc3)CC2)cc1=O)N1CCc2ccccc21`: the B-score was 0.28.
For `N=c1c2c(-c3ccccc3)c(-c3ccccc3)oc2ncn1Cc1ccco1` the value was 1.16; for `CCCCn1c(N)c(N(CC(C)C)C(=O)c2cccc(S(=O)(=O)N3CCN(C(C)=O)CC3)c2)c(=O)[nH]c1=O`, -1.82.
For `Cc1nc2c(c(C)nn2-c2ccccc2)c(C)c1C` the value was -0.74; for `CC(Nc1nc(N2CCCC2)nc2ccccc12)c1ccccc1` (centres undefined), -4.56 (active).
Take `CCOc1ccc(NS(=O)(=O)c2ccc(C(=O)NC3CCN(Cc4ccccc4)CC3)cc2)cc1`: the B-score is -0.37.
For `CC(=O)Nc1cccc(C(=O)OCC(=O)NCc2cc(C)c(O)c(C)c2)c1` the value was -1.5; for `COc1ccccc1OCC(=O)Nc1ccccc1C(=O)NC1CC1`, -0.05.
With `COc1ccccc1CNS(=O)(=O)c1ccc2c(c1)NC(=O)CS2`, the B-score was -3.14.
Turning to `Cc1ccc(NC(=O)COc2coc(CN3CCc4ccccc4C3)cc2=O)cc1Cl`, the B-score was -0.37.
For `CCOc1cc(C(=O)Nc2ccc(S(=O)(=O)Nc3cnc4ccccc4n3)cc2)cc(OCC)c1OCC` the value was 1.91.
Take `CCN(CC)c1ccc(S(=O)(=O)N2CCCCC2)cc1NC(=O)C1=COCCO1`: the B-score is 1.68.
As for `CC1CCN(C(=O)c2ccc3c(c2)NC(=O)CN3)CC1`, the B-score was -1.15.
In the case of `CCOC(=O)c1c(NC(=O)CSc2nnc(C)c(=O)[nH]2)sc2c1CCC2`, the B-score is 1.75.
On to `COc1ccc(CNC(=O)C2CCCC2)cc1`, for which the B-score is 1.06.
Consider `CCc1cccc(C)c1NC(=O)COC(=O)CNC(=O)c1cccs1`, for which the B-score is -0.01.
For `CC(Oc1ccc(Br)cc1)C(=O)NCC(c1ccco1)N1CCCCC1` (centres undefined) the value was -1.52.
As to `CCN(CC)C(=O)CC(c1ccc2c(c1)OCO2)c1c(OC)cc(OC)c2c(-c3ccccc3)cc(=O)oc12` (centres undefined), the B-score is 1.58.
For `CC(NC(=O)c1ccc(N2CCNCC2)c([N+](=O)[O-])c1)C12CC3CC(CC(C3)C1)C2` (centres undefined) the value was -8.06 (active); for `O=C(CCCN=C1NS(=O)(=O)c2ccccc21)OCC(=O)c1ccc(F)c(F)c1`, 0.45; for `O=C(Nc1cccc2c1CCCC2)c1ccc(F)cc1`, -0.09.
In the case of `Cc1ccc(OCC(=O)OC(C)CN(C)Cc2ccccc2)cc1` (centres undefined), the B-score is 0.74.
Take `Cc1ccc(S(=O)(=O)c2ccc(Oc3ccccc3)cc2)cc1`: the B-score was 1.97.
With `Cn1c(CO)cnc1SCc1ccccc1` the figure was 0.48.
For `Cc1ccccc1NC(=O)NCC1CCN(Cc2cccc(Cl)c2)CC1` the value was -0.23.
